Assay outcomes: PubChem BioAssay, several laboratories
Hits are enriched below; roughly 3.5% of the tested compounds scored in any of these assays.
Rv3671c inh: inhibits the M. tuberculosis serine protease Rv3671c; hit rate 0.048% among 320,000; P9WHR9; AID 2606; inhibition, % at 5.96 µM; in the data active = inhibition above about 38%;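 note: extracellular domain of Rv3671c used as enzyme; 0% = enzyme with DMSO and 100% = no enzyme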
Target sequence (P9WHR9 whole entry, looked up, the tested form may be a part): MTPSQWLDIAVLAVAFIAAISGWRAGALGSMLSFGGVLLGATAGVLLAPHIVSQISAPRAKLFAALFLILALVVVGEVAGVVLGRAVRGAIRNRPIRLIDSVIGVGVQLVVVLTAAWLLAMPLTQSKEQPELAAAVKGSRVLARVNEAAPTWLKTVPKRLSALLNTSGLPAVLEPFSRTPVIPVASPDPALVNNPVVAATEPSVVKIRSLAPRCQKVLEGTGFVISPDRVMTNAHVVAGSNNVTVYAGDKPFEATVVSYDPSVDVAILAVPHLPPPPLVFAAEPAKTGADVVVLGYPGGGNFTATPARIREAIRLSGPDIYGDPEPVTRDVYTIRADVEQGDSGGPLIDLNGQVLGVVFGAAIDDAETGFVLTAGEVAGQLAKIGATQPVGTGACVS
UGM FP inh: blocks M. tuberculosis UGM enzyme | P9WIQ1 | purified UGM, fluorescence polarization probe displacement | inhibition, % at 10 µM | hit rate 0.06% among 320,000 | AID 504406; in the data active = inhibition above about 10%, passing the limit was not always enough
GDH-TPI counter-1: GDH-TPI coupled enzyme inhibition counter-screen | inhibition, % at 4.8 µM | hit rate 1.2% among 360,000 | GDH-TPI coupled enzyme counterscreen, NADH absorbance; in the data active = inhibition above about 30%;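 note: 0% = DMSO wells and 100% = wells lacking the enzyme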
Mtb FBA inh: Mtb fructose-bisphosphate aldolase inhibition; inhibition, % at 1 µM; purified M. tuberculosis FBA, fluorescence read-out; hit rate 2.3% among 360,000; in the data active = inhibition above about 27%;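 note: 0% = vehicle and 100% = reference inhibitor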
Mtb bLac sens: beta-lactam sensitization of Mtb H37Rv; inhibition, % at 25 µM; M. tuberculosis H37Rv growth with meropenem, percent inhibition; hit rate 0.27% among 330,000; AID 434955;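 note: growth measured after seven days incubation then overnight dye step; 0% = bacteria only wells and 100% = bacteria with antibiotic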
Mtb FBA confirm: Mtb FBA inhibition, confirmed; shares compounds with Mtb FBA inh; purified M. tuberculosis FBA, fluorescence read-out; inhibition, % at 1 µM; hit rate 78% among 5,600; AID 651616; in the data active = inhibition above about 27%;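 note: 0% = vehicle wells and 100% = reference inhibitor wells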
GDH-TPI counter-2: counter-screen for M. tuberculosis FBA inhibitors: GDH-TPI coupled enzyme inhibition; shares compounds with Mtb FBA inh; GDH-TPI coupled enzyme counterscreen, fluorescence; inhibition, % at 1 µM; hit rate 81% among 5,600; in the data active = inhibition above about 10%
GDH-TPI dose: inhibits GDH-TPI coupling enzymes in dose response; IC50, µM; hit rate 79% among 170; shares compounds with Mtb FBA inh; GDH-TPI coupled enzyme assay, fluorescence, artifact counterscreen
* = called active by the depositor; ? = inconclusive; · = no result given; + = active, no number. Unless noted, the rule behind the calls is not given here.

SMILES | Rv3671c inh | UGM FP inh | GDH-TPI counter-1 | Mtb FBA inh | Mtb bLac sens | Mtb FBA confirm | GDH-TPI counter-2 | others
N#Cc1c(N2CCCCC2)nc(N)c2c(N)nc3c(c12)CC(c1ccccc1)O3 (stereo not given) | 3 | 1 | 16 | 30* | 17 | 122* | 102*
Nc1c(-c2ccccc2)n[nH]c1-c1ccccc1 | -5 | 1 | 2 | 40* | 6 | 72* | 50*
CCN(C(=S)Nc1cccnc1)c1cccc2ccccc12 | -6 | 0 | 5 | 49* | -2 | 148* | 128*
Cc1cc(OC(C)C(=O)NCC(O)c2ccccc2)c2c3c(c(=O)oc2c1)CCCC3 (stereo not given) | 0 | 3 | 6 | 81* | -4 | 169* | 131*
O=C(NCC1(c2ccccc2)CCCC1)c1ccc(Br)cc1 | -13 | 0 | 9 | -1 | 25 | · | ·
CCC(CO)NCC#Cc1ccccc1 (stereo not given) | 5 | 0 | 6 | 0 | 5 | · | ·
COc1cc(C=NNc2nc3c([nH]2)c(=O)n(C)c(=O)n3C)ccc1O | · | · | 24 | 0 | · | · | ·
Cc1ccc2c(C)cc[n+](CCCS(=O)(=O)[O-])c2c1 | -9 | -2 | 13 | 43* | -4 | 13 | 5 | GDH-TPI dose=>10
CCn1c2ccc(C)cc2c2nnc(SCCN3CCOCC3)nc21 | -2 | 3 | 27 | -3 | -4 | · | ·
Cc1ccc(C(=O)Oc2ccc3ccc(=O)oc3c2)cc1 | -9 | 1 | 13 | 22 | 38 | · | ·
CC1(C)Oc2ccc3ccc(=O)oc3c2[C@@H](O)[C@H]1O | 5 | 1 | 17 | 69* | -5 | 64* | 66*
O=C(COc1ccc2c(c1)C(=O)CC1(CCCCC1)O2)NCc1ccccc1 | 2 | 1 | 2 | 36* | -1 | 62* | 48*
O=C(NCCCN1CCOCC1)c1cc2c([nH]c3ccccc32)c(-c2cccc(Br)c2)n1 | -8 | 0 | 6 | 21 | 96 | · | ·
CN(C(=O)COC(=O)c1cccs1)c1ccccc1 | · | · | -12 | -4 | · | · | ·
Cc1nn(CC(C)C)c(Cl)c1C(=O)N(c1ccc(Cl)cc1F)S(C)(=O)=O | -1 | -4 | -1 | 4 | 5 | · | ·
CCC(C)NC(=O)Cc1cn(C)c2ccccc12 (stereo not given) | 2 | -1 | -7 | 102* | 3 | 9 | -3
O=C1c2ccccc2NC(c2ccc(-c3cccc(F)c3)o2)N1O (stereo not given) | 1 | 4 | 11 | 13 | -2 | · | ·
COc1ccc(C2OC34CCCCC3C(C#N)(C#N)C2(C#N)C(=N)O4)cc1 (stereo not given) | 12 | 3 | -11 | 39* | 2 | 80* | 67*
Nn1c(SCc2cccc(Br)c2)nnc1-c1ccncc1 | 1 | 0 | 2 | 0 | 6 | · | ·
CCc1c(C2(O)CCCCC2)[nH]c2cnccc12 | -6 | 2 | 10 | 78* | 6 | + | 170*
O=C1Nc2ccc(Br)cc2C12NNc1ccccc1O2 (stereo not given) | 1 | 0 | -7 | -17 | 100 | · | ·
COc1ccc(-c2cc(C(F)(F)F)n3ncc(C(=O)NCc4ccco4)c3n2)cc1 | -1 | 2 | 24 | 30* | 28 | 165* | 145*
O=C(NCc1ccccn1)c1cc(-c2ccc(Br)cc2)nc2ccccc12 | -17 | -2 | 9 | 5 | 6 | · | ·
O=c1c2ccccc2c(/C=N/n2cnnc2)c(O)n1-c1ccccc1F | 1 | 4 | 16 | 33* | 0 | 3 | 2
COc1ccc(C(=O)N/N=C/c2ccc(N(C)c3ccccc3)cc2)cc1 | 3 | 0 | 26 | 41* | -6 | 109* | 99*
SMILES | Rv3671c inh | UGM FP inh | GDH-TPI counter-1 | Mtb FBA inh | Mtb bLac sens | Mtb FBA confirm | GDH-TPI counter-2 | others
COc1cc2cc(CCCOC(=O)c3cccc(Br)c3)oc(=O)c2cc1OC | 10 | -1 | 4 | -2 | -6 | · | ·
Cc1ccsc1C1NC(=O)c2c(sc3c2CCN(C)C3)N1 (stereo not given) | -3 | -2 | 12 | 44* | 9 | -5 | -5
COc1cc2c(C#N)c(N3CCN(C)CC3)nc(N)c2c(N)n1 | -16 | -1 | 14 | 81* | 1 | + | +
Cc1ccc(NC(=O)CC(C)S(=O)(=O)c2ccc3c(c2)NC(=O)CO3)c(Cl)c1 (stereo not given) | -3 | -3 | 0 | 71* | -1 | + | +
CC1(C)C=Cc2cc(-c3coc4cc(O)cc(O)c4c3=O)cc(O)c2O1 | 11 | 1 | 5 | 1 | 2 | · | ·
c1ccc2c(c1)ccc1[nH]c3c(c12)CCCC3 | · | · | 11 | 43* | · | 75* | 69*
CC[C@@H]1C=C(C(=O)O)[C@H](c2cccc(C)c2)N1S(=O)(=O)c1ccc(C)cc1 | 9 | · | 8 | 5 | 4 | · | ·
CC(=O)c1c(C)[nH]c(C(=O)CN2C(=O)NC3(CCCCC3C)C2=O)c1C (stereo not given) | · | · | 0 | 1 | · | · | ·
N#Cc1ccc(-c2ccc(OCC(O)CN3CCCCC3)cc2)cc1 (stereo not given) | -3 | -1 | 7 | 58* | 4 | 116* | 81*
CCN(CC)CCNS(=O)(=O)c1ccc(Cl)cc1 | -13 | 6 | 8 | 1 | 2 | · | ·
Cc1cc(CNC(=O)c2cc(COc3ccc(F)c(F)c3)on2)nn1C | -5 | -1 | -7 | -2 | ? | · | ·
Clc1ccc(C[n+]2c(-c3ccccc3)cc(-c3ccccc3)cc2-c2ccccc2)cc1 | -2 | 2 | 15 | 38* | 100 | 22 | 13*
CC(C)Cn1c(-c2cccs2)nc2ccccc21 | 0 | 3 | 5 | 51* | 1 | + | 152*
COc1cccc2c1cc1c(=O)n(CC(=O)NCCCN3CCN(C)CC3)nc(C)n12 | -4 | 0 | 14 | 102* | -1 | 93* | 88*
Cc1cc(C)c(C#N)c(N2CCCC2)n1 | 1 | -2 | 13 | 30* | 1 | 135* | 92*
CC(=O)Oc1ccc(-c2cc3c(OC(C)=O)cc(OC(C)=O)cc3oc2=O)cc1 | -9 | 1 | 8 | 92* | -5 | 171* | 195*
CC(C)(C)C(=O)NC(=S)NNC(=O)c1ccc(Cl)cc1Cl | 19 | -1 | 11 | 12 | 76 | · | ·
COc1ccc(S(=O)(=O)N(C)CC(=O)NCc2ccccn2)cc1 | 3 | 0 | 16 | -1 | -7 | · | ·
COc1ccc(/C=C/C(=O)NC(=S)Nc2ccc(S(=O)(=O)N=C(N)N)cc2)cc1OC | -176 | 1 | 18 | 4 | 5 | · | ·
CN(C(=O)CSc1nc2c(c(=O)[nH]1)CCC2)c1ccccc1 | -3 | 1 | -7 | 0 | -4 | · | ·
